# Screening data from PubChem.
# SARS PLP yeast: inhibitors of SARS-CoV papain-like protease in yeast | S. cerevisiae expressing SARS-CoV PLpro, growth rescue | Potency, µM (doses to about 32.9 µM), usual class: activators | 330,000 tested, 0.19% active | AID 485353; calls by dose curve; note: nearly all actives have a fitted effect of over 55% in size
# CHX counter: counter-screen hit for Shiga toxin inhibitors, cycloheximide; cell reporter, cycloheximide protein synthesis inhibition counterscreen; max response, %; 300,000 tested, 12% active; in the data active = max response mostly above about 13%, no sharp cut-off; inactive = mostly below about 14%; note: read at 38.3 µM for the half of the compounds with a filed dose
# LmPK inhibitor: LmPK (Leishmania mexicana) enzyme inhibition | purified LmPK, Kinase-Glo ATP luminescence, 1 h | Potency, µM (doses to about 57.5 µM), most hits filed as inhibitors | 290,000 tested, 0.37% active | AID 1721
# Target sequence (Q27686 whole entry, looked up): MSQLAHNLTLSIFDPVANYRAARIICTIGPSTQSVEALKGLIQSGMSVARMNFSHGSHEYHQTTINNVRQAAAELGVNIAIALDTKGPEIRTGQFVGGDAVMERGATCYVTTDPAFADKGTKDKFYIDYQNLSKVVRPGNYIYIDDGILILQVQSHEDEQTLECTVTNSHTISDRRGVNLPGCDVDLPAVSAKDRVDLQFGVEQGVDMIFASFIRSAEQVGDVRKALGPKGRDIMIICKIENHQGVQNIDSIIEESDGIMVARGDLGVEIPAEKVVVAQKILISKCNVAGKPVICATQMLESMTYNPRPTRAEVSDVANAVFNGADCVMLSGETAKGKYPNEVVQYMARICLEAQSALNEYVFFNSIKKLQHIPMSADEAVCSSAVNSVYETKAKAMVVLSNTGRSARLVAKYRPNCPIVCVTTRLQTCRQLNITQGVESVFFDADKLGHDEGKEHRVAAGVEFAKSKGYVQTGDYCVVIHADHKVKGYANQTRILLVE
#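 Screened at intermediate enzyme activity to detect both inhibitors and activators: LmPK at 0.1 nM, with a 0.5 nM enzyme column as activation reference. PEP 0.5 mM, ADP 0.1 mM; ATP detected by luminescence after 1 h.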
# TbPYK inhibitor: T. brucei pyruvate kinase inhibition | Q57TT1 | TbPYK enzyme, Kinase-Glo Plus ATP luminescence, 45 min | Potency, µM (series often up to 76.8 µM), most hits filed as inhibitors | 410,000 tested, 0.12% active | AID 624173; note: nearly all actives have a fitted effect of over 50% in size
#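 TbPYK + substrate in 50 mM TEA pH 7.2, 100 mM KCl, 10 mM MgCl2, 0.05% BSA, 0.01% Tween-20; cpd pinned; ADP 130 uM final; 45 min RT; Kinase-Glo Plus 10 min; luminescence endpoint.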
# Shiga inhibitor: Shiga toxin inhibition; Vero cells, Shiga toxin protein synthesis inhibition reporter; inhibition, % at 38.7 µM; 290,000 tested, 9.2% active; AID 2315; in the data active = inhibition mostly above about 28%, no sharp cut-off; inactive = mostly below about 43%
# NS1 inh: inhibitors of influenza NS1 protein function | 270,000 tested, 0.4% active | AID 2326 | Potency, µM (highest dose often 46.1 µM); calls by dose curve; note: actives are rising curves; nearly all actives have a fitted effect of over 50% in size
#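 A cell-based growth assay was used: compounds that relieve NS1-induced slow growth of budding yeast raise OD600. Assay medium was yeast nitrogen base with ammonium sulphate and -URA supplement, pH 6.0, with 2% galactose.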
# Numbers stand for hits; 0 = inactive; ? = inconclusive; - = no result given; [ ] = remark or other dose. Shown is part of a subset that was picked to be rich in hits. Unless noted, calls come from the whole dose curve; as a rule, active = well fitted curve in the direction sought with a large enough effect; inconclusive = small, poorly fitted or top-dose-only effect, or another doubt; inactive = no such curve, though single readings can be large; an effect the other way counts as inactive or inconclusive.
SMILES,SARS PLP yeast,CHX counter,LmPK inhibitor,TbPYK inhibitor,Shiga inhibitor,NS1 inh
Clc1ccc(OCc2nnc(-c3ccccc3Br)o2)cc1,?,12,0,0,0,0
COc1ccc(CNC(=O)CCc2c(C)nc3nc(CNC(=O)OC(C)(C)C)nn3c2C)cc1,-,-,-,0,-,-
COc1ccc(CCNC(=O)c2cnc3sc(N4CCCC4)nn3c2=O)cc1OC,-,-,-,0,-,-
CC(NC(=O)c1cc(-c2ccccn2)nc2ccc(Cl)cc12)C1CCCO1 (centres undefined),0,0,0,0,0,0
O=C(CSc1ncn[nH]1)Nc1ccc2c(c1)CCC2,0,20,0,0,0,0
O=C1CCC/C1=C\Nc1ccc(Cl)c([N+](=O)[O-])c1,0,0,0,0,0,0
COC(=O)c1c(N)n(-c2cc(Cl)cc(Cl)c2)c2nc3ccccc3nc12,-,-,-,0,-,-
COc1cccc(CNC(=O)CCC2CCCN(C(=O)c3cc(C4CC4)[nH]n3)C2)c1 (centres undefined),0,17.1,0,0,34.3,0
Cc1cc(C)nc(SCC(=O)Nc2ccc3c(c2)OCO3)n1,0,0,0,0,0,0
O=C(COc1ccc(Cl)cc1)Nc1ccc2nc(SCC(=O)N3CCOCC3)sc2c1,-,-,-,0,-,-
Cc1ccc(N(CCC#N)C(=O)COC(=O)c2cc(C)oc2C)cc1,0,-,-,0,-,-
Cc1cccc2c1cnn2C(=O)Nc1cc(F)ccc1F,0,40,0,0,59,0
O=C(NCCn1c(C(F)(F)F)nc2ccccc21)[C@H]1CCCN1c1nc(CN2CCCCC2)cs1,0,0,0,0,0,0
CCOC(=O)C1CCN(C(=O)/C=C/c2ccc(OC)cc2)CC1,0,42,0,0,71,0
CCN(CC(=O)Nc1c(F)cccc1F)C(=O)c1ccc(S(=O)(=O)N2CCC(C)CC2)cc1,0,-,-,0,-,-
O=C1CC(C(=O)N2CCc3ccccc32)CN1c1cccc(C(F)(F)F)c1 (centres undefined),0,-,-,0,-,-
O=C(NC12CC3CC(CC(C3)C1)C2)c1ccc(-c2ccc(Br)cc2)o1,0,68,0,0,108,0
COc1cccc2c(N/N=C/c3ccc(O)c(O)c3)cc(C)nc12,0,22.1,0,0,53.4,0
CC/C(=N\NS(C)(=O)=O)c1ccccc1,0,0,0,0,0,0
Cc1ccc(Oc2ncc(-c3ccc(Cl)cc3)cn2)cc1,0,0,0,0,0,0
O=C(Nc1cccc(F)c1)N1CCCC2(CCN(C(=O)c3csnn3)CC2)C1,-,-,-,0,-,-
COc1ccc(CNC(=O)c2nc(S(=O)(=O)Cc3ccccc3)ncc2Cl)cc1,0,29,0,0,0,0
CCOn1c(=O)c(-c2cccs2)[n+]([O-])c2ccccc21,0,0,0,0,0,0
CCOC(=O)Nc1cccc(C(=O)O)c1,0,14,0,0,31,0
O=C(N1CCOCC1)C1(S(=O)(=O)c2ccccc2)CC=CC1,0,0,0,0,0,0
SMILES,SARS PLP yeast,CHX counter,LmPK inhibitor,TbPYK inhibitor,Shiga inhibitor,NS1 inh
CCN1CCN(c2cc(C)c3cc(NC(=O)c4ccc(Br)o4)ccc3n2)CC1,0,15,0,0,0,0
O=C(Nc1ccc(S(=O)(=O)Nc2ccccc2)cc1)N1CCCC1,-,-,-,0,-,-
CCCCN([C@H](CO)C(C)C)S(=O)(=O)c1ccccc1Br,0,-,-,0,-,-
CCOC(=O)/C(=N/Nc1ccc(OC)cc1)Sc1nnc(CCc2ccccc2)n1-c1ccccc1,0,31,0,0,0,0
O=C(CSc1nccn1-c1ncc(C(F)(F)F)cc1Cl)c1ccc(Br)cc1,0,31,0,0,0,0
COc1ccnc(Oc2ccc(C)cc2C)c1C#N,?,18.2,0,0,0,0
COc1ccc(C(=O)Nc2ccnn2C2CCN(C(=O)C3CCOC3)CC2)cc1 (centres undefined),0,25,0,0,53,0
COc1ccc(S(=O)(=O)N2CC(C)N(C(=O)N(C)C)C2C(C)C)cc1 (centres undefined),0,0,0,0,0,0
O=C(Nc1cccnc1)c1cc(-c2ccc(Cl)cc2)on1,0,40,0,0,152,-
O=[N+]([O-])c1ccccc1/C=N\N1CCN(Cc2ccccc2Cl)CC1,0,15.6,0,0,0,0
